# Laboratory results from PubChem BioAssay AID2012 (Sanford-Burnham Center for Chemical Genomics, 2009).
# About 2,700 (0.93%) of roughly 290,000 compounds were called active. The rule behind the calls is not given here. This excerpt belongs to a sample that is enriched for actives.
# Biological target: Eukaryotic translation initiation factor 4H (Homo sapiens) (UniProt Q15056)
# Experiment: human eIF4H binding inhibitors, primary screen, translation initiation inhibitor project, biochemical, uHTS, fluorescence polarization (AID 2012);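 note: calls also rest on retests at 20 µM and on dose response follow-up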
# Conditions: eIF4H fluorescence polarization binding assay, stronger effect = higher value
SMILES,inhibition (at 35 µM),"inhibition (confirmation average, at 20 µM)"
Cc1cccc(NC(=O)Nc2nnc(-c3ccccc3)o2)c1,-0.2% (inactive),
COc1cccc(NC(=S)NCc2ccco2)c1,22.2% (inactive),
Cc1nc(NC(=O)c2ccc3c(c2)OCCO3)ccc1Br,-4.6% (inactive),
CCCc1cc(=O)n2[nH]c(C)c(-c3ccc(Cl)cc3)c2n1,11.3% (inactive),
COCCN1C=C2C(=O)C(C)(OC(=O)C3CCCC3)C(=O)C=C2C=C1c1ccsc1 (configuration not stated),98.2% (active),
COCC(C)n1c(C)cc(C(=O)COc2ccc(C)nc2[N+](=O)[O-])c1C (configuration not stated),70.1% (active),70.5%
COc1ccc(OC)c(C(O)c2nc3ccccc3n2C)c1 (configuration not stated),-3.8% (inactive),
O=C(CCN1C(=O)[C@@H]2Cc3ccccc3CN2C1=O)NCc1ccccc1,-0.5% (inactive),
CS(=O)(=O)Nc1ccccc1N=C(c1ccccc1)c1ccccc1,1.1% (inactive),
O=c1c(-c2cccc(Cl)c2)c[nH]n1-c1ccccc1,4.3% (inactive),
COc1cc2c(C(=O)N3CCN(C)CC3)c(CSc3ccccc3)n(C)c2cc1Br,1.1% (active),81.5%
O=c1nc(N/N=C/c2ccco2)cn[nH]1,76.3% (active),73.4%
O=C(N/N=C/c1c(Cl)[nH]c2ccccc12)c1sc2ccccc2c1Cl,-8.2% (inactive),
N#CC1=C(N)C(C#N)(C#N)[C@H](c2ccsc2)[C@H]2COCC=C12,113% (inactive),-3.8%
O=C1N/C(=C/c2cccn2-c2ccccc2)C(=O)N1c1cccc(Cl)c1,2.6% (inactive),
Cc1cc(C)c2c(-c3ccc(F)cc3)c(C#N)c(=O)n(C)c2n1,-1.8% (inactive),
Cc1cc(NC(=O)CN2CCCC(C)C2)n(-c2nc3ccccc3s2)n1 (configuration not stated),-0.6% (inactive),
Cc1ccc(NC(=O)CCC(=O)c2ccc(Br)cc2)cc1,-5% (inactive),
Fc1ccccc1CNC(=S)Nc1ccc(Cl)cc1,0.6% (active),106%
S=C(NCc1ccc2c(c1)OCO2)NCc1ccco1,-0.2% (inactive),
CCNC(=S)NNC(=O)C1CCN(Cc2ccccc2)CC1,1.5% (inactive),
Cn1c(CCNS(=O)(=O)c2ccc(F)cc2)nnc1SCc1cccnc1,-0.9% (inactive),
Cc1ccc(NC(=S)Nc2ccc(F)cc2)cc1,-11.3% (inactive),

SMILES,inhibition (at 35 µM),"inhibition (confirmation average, at 20 µM)"
Cc1nn(C)cc1S(=O)(=O)N1CCN(c2ccc(F)cc2)CC1,1% (inactive),
COc1ccc(NC(=O)C2=CC(c3ccc(OC)c(OC)c3)=NS(=O)(=O)N2C)cc1,1.5% (inactive),
Cc1ccnc(NC(=O)CCNS(=O)(=O)c2ccc(C)c(C)c2)c1,-10.9% (inactive),
CS(=O)(=O)c1ccc2c(c1)SC1=NC(=O)/C(=C/c3ccco3)C(=N)N12,93.9% (active),
CCn1c(/C=C/c2ccc([N+](=O)[O-])o2)nc2ccccc2c1=O,83.6% (active),56.8%
COC(=O)c1cc(CNC(=O)CC(C)c2ccccc2)ccc1OC (configuration not stated),-2% (inactive),
CC(C)c1ccc(OCC(O)CN2CCN(c3ccccn3)CC2)cc1 (configuration not stated),-9.3% (inactive),
CCOc1ccc(N(CC(=O)NCCOc2ccccc2OC)S(=O)(=O)c2ccccc2)cc1,-3.8% (inactive),
C=CCNC(=O)/C=C/c1ccc(C(C)C)cc1,3.9% (inactive),
Cc1ccc(C(=O)c2coc3ccc(O)c(CN(C)C)c23)cc1,-10.3% (inactive),
Cc1ccc(-c2nn(-c3ccccc3)cc2/C=C2\SC(=S)N(CCCCCC(=O)O)C2=O)o1,78.9% (active),68.5%
COC(=O)c1ccccc1NC(=O)CSc1n[nH]c(-c2ccncc2)n1,3.3% (inactive),
CC1=C(C(=O)Nc2ccccc2)C(c2ccco2)C(C#N)=C(SCC(N)=O)N1 (configuration not stated),10.9% (inactive),
Cc1ccc(-c2csc(N(Cc3ccco3)C(=O)c3cccs3)n2)cc1,-15.6% (inactive),
COc1ccc(C23NCCN2C(=O)c2ccccc23)cc1 (configuration not stated),-1.8% (inactive),
Cc1c(C)c(C)c2[nH]c(=S)[nH]c2c1C,-4.2% (inactive),
CCSc1nnc(NC(=O)c2ccc(C)cc2)s1,-9.1% (inactive),
O=c1[nH]c(=S)[nH]c2[nH]c(=S)[nH]c12,88.2% (active),
CCOc1c(OC)cccc1C(=O)NCC1(c2ccccc2)CCCC1,-6% (inactive),
CN(C)S(=O)(=O)c1cccc(-c2nn(-c3ccccc3)cc2/C=C2\SC(=S)N(CC(=O)O)C2=O)c1,47.3% (inactive),
CCn1c(=O)c2ccccc2n(CC(=O)N2CCCc3ccccc32)c1=O,-6.1% (inactive),
CCc1nnc(NC(=O)Cc2cccs2)s1,19.2% (inactive),
CCc1nnc(NC(=O)c2nc3nccc(C)n3n2)s1,-4% (inactive),

SMILES,inhibition (at 35 µM),"inhibition (confirmation average, at 20 µM)"
O=C(NCc1cccnc1)c1ccccc1NC(=O)c1c(F)cccc1F,-10.7% (inactive),
O=[N+]([O-])c1ccccc1/C=N/n1c(COc2ccccc2)n[nH]c1=S,-1.1% (inactive),
COc1cc(/C=N/O)ccc1OCc1ccc([N+](=O)[O-])cc1,0.1% (inactive),
O=C(NCC(=O)N1CCN(c2ccccc2O)CC1)c1ccc2ccccc2c1,6% (inactive),
Cc1ccc(NC(=O)C(CC(=O)O)C2CCCO2)c(C)c1 (configuration not stated),-7% (inactive),
O=C(Cn1cnc2ccccc21)N/N=C/c1ccco1,69.8% (inactive),2.9%
Cc1ccc(NS(=O)(=O)c2ccc(C(C)(C)C)cc2)cn1,-2.4% (inactive),
O=C(Nc1nonc1-c1ccc(Cl)cc1)c1ccco1,-12.8% (inactive),
Cc1cc(=O)oc(C)c1C(=O)Nc1cnc2ccccc2c1,78.6% (active),
COc1cccc(NC(=O)c2ccccc2N(Cc2ccccc2)S(C)(=O)=O)c1,-8.4% (inactive),
COc1ccc(C(=O)C2CCCN(C(=O)c3ccc(OC)o3)C2)c(C)c1 (configuration not stated),-2.6% (inactive),
CC(=O)N(CN1C(=O)C2C3C=CC(C3)C2C1=O)c1cccc(Cl)c1 (configuration not stated),-5.8% (active),61.4%
CCOC(=O)CC1(NC(=O)c2cc(COc3cncc(Cl)c3)on2)CCCCC1,-10.4% (inactive),
CCOC(=O)c1c(C)[nH]c(C2=NNC(=NC(C)COC)SC2)c1C (configuration not stated),-1.8% (active),93.1%
O=c1[nH]c(/C=C\c2cccc(C(F)(F)F)c2)nc(O)c1[N+](=O)[O-],3.5% (inactive),
COc1ccc(NS(=O)(=O)c2ccc(F)cc2F)cn1,65.2% (active),
CN1CN(C)c2ccc([N+](=O)[O-])c3cccc1c23,2.5% (inactive),
COCCNC(=O)c1ccccc1NS(=O)(=O)c1ccc(C)c([N+](=O)[O-])c1,9.2% (inactive),
NS(=O)(=O)c1ccc(NC(=O)COC(=O)c2cc3ccccc3oc2=O)cc1,-1.4% (inactive),
CC(C)CN(CC(C)C)C(=O)CN1c2cccc3cccc(c23)S1(=O)=O,-14.9% (inactive),
O=C(COC(=O)c1cnc(Cl)c(Cl)c1)NCc1ccco1,-1.2% (inactive),
